{"source": "PubChem BioAssay (NCATS)", "note": "Inconclusive results are not listed. A number with no mark means an inactive call. The call rests on the fitted dose curve; in most records, active means well fitted activation curve with a large enough effect; inconclusive means small, poorly fitted or top-dose-only effect; inactive means flat fitted curve, though single readings scatter. Where a SMILES comes first, the peptide text is derived from it. [ ]: non-standard residue; d: D form. 2Abz = Nc1ccccc1C(=O)O", "data": [{"assay": "Primary redox qHTS assay for identification of artifact compounds. (AID 1845223);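 further: 0% = DMSO and 100% = reference compound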", "details": "Amplex Red/HRP redox cycling with DTT, fluorescence; series mostly up to 53.8 µM; redox activity (% of DA3003): at the top concentration", "outline": "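Redox-cycling detection via DTT (250 uM final) oxidation coupled to Amplex Red (25 uM)/HRP (250 mU/mL) in HBSS. 15 min preincubation plus 30 min after DTT, room temperature. Ex/Em 525/598 nm; 4-parameter Hill fit against DMSO and 10 uM DA3003.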", "values": [{"smiles": "C/C=C(\\C)C(=O)O[C@@H]1CC2[C@@H](CC=C3C[C@@H](O[C@H]4C[C@H](OC)[C@H](O[C@H]5C[C@H](OC)[C@H](O[C@H]6C[C@H](OC)[C@H](O[C@H]7C[C@@H](OC)[C@H](O[C@@H]8O[C@H](CO)[C@@H](O)[C@H](O)[C@H]8O)[C@@H](C)O7)[C@@H](C)O6)[C@@H](C)O5)[C@@H](C)O4)CC[C@@]32C)[C@@]2(O)CC[C@H](C(C)=O)[C@@]12C", "note": "(some centres undefined)", "redox activity (% of DA3003)": "-9.41% [at 11.5 µM]"}, {"smiles": "CCOc1nc2cccc(C(=O)OCc3oc(=O)oc3C)c2n1Cc1ccc(-c2ccccc2-c2noc(O)n2)cc1", "redox activity (% of DA3003)": "10.6%"}, {"smiles": "Nc1c(Br)cc(Br)cc1CNC1CCC(O)CC1", "note": "(centres undefined)", "redox activity (% of DA3003)": "19.1%"}, {"smiles": "C/C=C/C1=CC2=C(CO1)C(=O)[C@](C)(O)[C@H](OC(=O)c1c(O)cc(OC)c(O)c1C)C2", "redox activity (% of DA3003)": "-15.6% [at 25.6 µM]"}, {"smiles": "C[C@@H]1CC[C@]2(C(=O)O)CC[C@]3(C(=O)O)C(=CCC4[C@@]5(C)CC[C@H](O[C@@H]6O[C@@H](C)[C@H](O[C@@H]7O[C@H](CO)[C@@H](O)[C@H](O)[C@H]7O)[C@@H](O)[C@H]6O)C(C)(C)C5CC[C@]43C)C2[C@H]1C", "note": "(some centres undefined)", "redox activity (% of DA3003)": "-10.2% [at 25.6 µM]"}, {"smiles": "CCCCNC(=O)[C@@H]1Cc2ccccc2N1C(=O)[C@@H](N)CC", "redox activity (% of DA3003)": "-4.88%"}, {"smiles": "COc1cc(/C=C/C(=O)O[C@H]2[C@H](OC(=O)/C=C/c3cc(OC)c(O)c(OC)c3)O[C@H](CO[C@@H]3O[C@H](CO)[C@@H](O)[C@H](O)[C@H]3O)[C@@H](O)[C@@H]2O)ccc1O", "redox activity (% of DA3003)": "-10.7% [at 25.6 µM]"}, {"smiles": "CC1CCC2C(C)(C)CC(C)(CO)C2(O)C1C(=O)O", "note": "(centres undefined)", "redox activity (% of DA3003)": "-13.3%"}, {"smiles": "CCNC(=O)[C@H]1O[C@H](n2cnc3c(NCC(c4ccccc4)c4ccccc4)nc(C(=O)NCCNC(=O)NC4CCN(c5ccccn5)CC4)nc32)[C@H](O)[C@@H]1O", "redox activity (% of DA3003)": "1.7%"}, {"smiles": "OC[C@H]1O[C@@H](Oc2cc(O)cc(-c3cc4ccc(O)cc4o3)c2)[C@H](O)[C@@H](O)[C@@H]1O", "redox activity (% of DA3003)": "-1.6% [at 25.6 µM]"}, {"smiles": "OC[C@H]1O[C@@H](n2cnc3c(NCc4ccc(O)cc4)ncnc32)[C@H](O)[C@@H]1O", "redox activity (% of DA3003)": "-1.51%"}, {"smiles": "COc1cc([C@H]2OC[C@@H]3[C@@H](c4ccc(O[C@@H]5O[C@H](CO)[C@@H](O)[C@H](O)[C@H]5O)c(OC)c4)OC[C@]23O)ccc1O", "redox activity (% of DA3003)": "-1.82% [at 25.6 µM]"}, {"smiles": "O=C(/C=C/c1ccc(O)c(O)c1)OCc1ccccc1O[C@@H]1O[C@H](CO)[C@@H](O)[C@H](O)[C@H]1O", "redox activity (% of DA3003)": "-6.38% [at 25.6 µM]"}, {"smiles": "COc1cc(/C=C/C(=O)OC(C)(C)C(OC2OC(CO)C(O)C(O)C2O)C(=O)OCc2ccc(OC3OC(CO)C(O)C(O)C3O)cc2)ccc1O", "note": "(centres undefined)", "redox activity (% of DA3003)": "-11.1% [at 25.6 µM]"}, {"smiles": "CC(/C=C/C1(O)C2(C)COC1(C)CC(=O)C2)O[C@@H]1O[C@H](CO)[C@@H](O)[C@H](O)[C@H]1O", "note": "(some centres undefined)", "redox activity (% of DA3003)": "-5.08% [at 25.6 µM]"}, {"smiles": "CCC(C)C1NC(=O)C2CCCN2C(=O)C(C(C)C)NC(=O)c2ccccc2NC(=O)C(Cc2ccc(O)cc2)NC(=O)C(C)NC(=O)C(C(C)O)NC1=O", "note": "(centres undefined) (cyclo([2Abz]VPITAY); configuration not given here)", "redox activity (% of DA3003)": "2.65% [at 25.6 µM]"}, {"smiles": "CC(C)(O)/C=C1/C(=O)C(C)(C)C(=O)C(C)(C)C1(O)O[C@@H]1O[C@H](COC(=O)c2cc(O)c(O)c(O)c2)[C@@H](O)[C@H](O)[C@H]1O", "note": "(some centres undefined)", "redox activity (% of DA3003)": "-3.66% [at 25.6 µM]"}, {"smiles": "C=C1C2(CCC(=O)OC2(C)C)CC(OC(=O)/C(C)=C/C)C2(C)C13OC14C(=O)OC(C)(C(=O)C12C(=O)OC4C)C3OC(C)=O", "note": "(centres undefined)", "redox activity (% of DA3003)": "-1.57% [at 25.6 µM]"}, {"smiles": "CC1C/C=C/C=C\\CCCCC(O)C/C=C/C(=O)O1", "note": "(centres undefined)", "redox activity (% of DA3003)": "-2.15%"}, {"smiles": "CC(C)=CCCC1(C)Oc2cc3c(c4c2C2C(O4)C(C)(O)CCC21)CN(C(CCC(=O)O)C(=O)O)C3=O", "note": "(centres undefined)", "redox activity (% of DA3003)": "7.4% [at 25.6 µM]"}, {"smiles": "COc1cc([C@@H]2Oc3c(OC)cc(CCCO)cc3[C@@H]2CO[C@@H]2O[C@H](CO)[C@@H](O)[C@H](O)[C@H]2O)ccc1O", "redox activity (% of DA3003)": "-0.54% [at 25.6 µM]"}, {"smiles": "CC(C)C(=O)O[C@@H]1[C@@H](O)[C@@H](O[C@H]2O[C@H](CO)[C@@H](O)[C@H](O)[C@H]2O)O[C@H](CO)[C@H]1O", "redox activity (% of DA3003)": "-13.1% [at 25.6 µM]"}, {"smiles": "CC(CO[C@@H]1O[C@H](COC(=O)/C=C/c2ccc(O)c(O)c2)[C@@H](O)[C@H](O)[C@H]1O)C1(O)COC(=O)C1", "note": "(some centres undefined)", "redox activity (% of DA3003)": "-6.89% [at 25.6 µM]"}, {"smiles": "CC1=CC(=O)CC(C)(C)C1(O)CCC(C)O", "note": "(centres undefined)", "redox activity (% of DA3003)": "2.11%"}, {"smiles": "COc1ccc2c(c1)O[C@H](O[C@@H]1O[C@H](CO)[C@@H](O)[C@H](O)[C@H]1O)C(=O)N2", "redox activity (% of DA3003)": "-11.2%"}, {"smiles": "CNC(=O)c1ccc2cc([C@@]3(O)CCn4cncc43)ccc2c1", "redox activity (% of DA3003)": "-4.72%"}, {"smiles": "NC(=O)c1cccc(-c2cc(O)cc(OC(=O)NC3CCCCC3)c2)c1", "redox activity (% of DA3003)": "8.8% [at 25.6 µM]"}, {"smiles": "CC(=O)N(O)CCCCCN1C(=O)CCC1=O", "redox activity (% of DA3003)": "-11.3%"}, {"smiles": "C=C(C)[C@@H]1CC[C@](C)(O)[C@@H](OC(=O)c2ccccc2)C1", "redox activity (% of DA3003)": "-4.73%"}, {"smiles": "CC1CCC2C(C)(C)C(O)CCC2(C)C12Cc1c(O)cc3c(c1O2)C(N)=NC3", "note": "(centres undefined)", "redox activity (% of DA3003)": "-4.03%"}, {"smiles": "C[C@H]1[C@H](C)CC[C@]2(C(=O)O[C@@H]3O[C@H](CO)[C@@H](O)[C@H](O)[C@H]3O)CC[C@]3(C(=O)O)C(=CCC4[C@@]5(C)CC[C@H](O[C@@H]6O[C@H](CO)[C@@H](O)[C@H](O)[C@H]6O)C(C)(C)C5CC[C@]43C)[C@H]12", "note": "(some centres undefined)", "redox activity (% of DA3003)": "2.24% [at 11.5 µM]"}, {"smiles": "CCn1cc(C2=NOC(C(=O)Nc3c(C)n(C)n(-c4ccccc4)c3=O)C2)c(C)n1", "note": "(centres undefined)", "redox activity (% of DA3003)": "0%"}, {"smiles": "CC1(C)CCC(C)(C)c2cc([C@@H](O)C(=O)Nc3ccc(C(=O)O)cc3F)ccc21", "redox activity (% of DA3003)": "22%"}, {"smiles": "C=CC(C)(O)CC/C=C(\\C)C(=O)OCC1OC(OC2CCC3(C)C(CCC4(C)C3CC=C3C5CC(C)(C)C(O)CC5(C(=O)O)CCC34C)C2(C)C)C(O)C(OC2OC(CO)C(O)C(OC3OC(CO)C(O)C(OC4OC(COC5OC(CO)C(O)C(O)C5O)C(O)C(O)C4O)C3O)C2O)C1O", "note": "(centres undefined)", "redox activity (% of DA3003)": "18.5% [at 11.5 µM]"}, {"smiles": "CC1=C(CC(=O)O)c2cc(F)ccc2C1=Cc1ccc(S(C)(=O)=O)cc1", "redox activity (% of DA3003)": "4.64%"}, {"smiles": "COc1cc(/C=C/C(=O)OC2CC(OC(C)=O)C(OC(C)=O)C3C2CCC2C(=O)OC(c4ccoc4)CC23C)ccc1O[C@@H]1O[C@H](CO)[C@@H](O)[C@H](O)[C@H]1O", "note": "(some centres undefined)", "redox activity (% of DA3003)": "0.88% [at 25.6 µM]"}, {"smiles": "COc1ccc([C@H]2Cc3cccc(O)c3C(=O)O2)cc1", "redox activity (% of DA3003)": "-14.7%"}, {"smiles": "CCC(=O)NS(=O)(=O)c1ccc(-c2c(-c3ccccc3)noc2C)cc1", "redox activity (% of DA3003)": "-3.05%"}, {"smiles": "CC1(C)C(O)CCC2(C)C1C(O)C=C1COC(=O)C12O", "note": "(centres undefined)", "redox activity (% of DA3003)": "-1.58%"}]}]}
